Reference: PubChem BioAssay AID631 (The Scripps Research Institute Molecular Screening Center, 2007)
In all, about 200,000 compounds went through this assay and about 810 (0.41%) were called active. No stated cut-off is given here; in the data, active means activation above about 19%; inactive means the rest. The list comes from a sample in which actives are over-represented; it also holds similar structures and randomly drawn compounds.

What follows are molecules tested against Peroxisome proliferator-activated receptor gamma (Homo sapiens) (UniProt P37231) (assay: enhancers of SRC-1 binding to PPARgamma – biochemical, primary screen (AID 631;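 further: 0% = DMSO and 100% = reference agonist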)). Conditions: PPARgamma-SRC-1 coactivator recruitment biochemical assay; at 8 µM; stronger effect = higher value.
Peroxisome proliferator-activated receptor gamma (Homo sapiens), sequence (P37231 whole entry, looked up): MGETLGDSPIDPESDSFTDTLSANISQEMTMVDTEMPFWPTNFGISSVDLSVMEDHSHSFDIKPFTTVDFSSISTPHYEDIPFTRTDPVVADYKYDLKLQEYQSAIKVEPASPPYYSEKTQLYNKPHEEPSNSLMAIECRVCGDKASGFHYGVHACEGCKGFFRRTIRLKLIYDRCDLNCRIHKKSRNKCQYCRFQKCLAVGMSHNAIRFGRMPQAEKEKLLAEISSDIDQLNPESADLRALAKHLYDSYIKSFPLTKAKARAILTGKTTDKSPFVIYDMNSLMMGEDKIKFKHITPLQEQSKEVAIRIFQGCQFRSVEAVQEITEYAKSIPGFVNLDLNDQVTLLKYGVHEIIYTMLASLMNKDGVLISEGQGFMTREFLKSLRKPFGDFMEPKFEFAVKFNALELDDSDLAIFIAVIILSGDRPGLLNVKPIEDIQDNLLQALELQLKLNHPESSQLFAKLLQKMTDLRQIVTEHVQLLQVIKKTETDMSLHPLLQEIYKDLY

activation, active:
Cc1ccc(NS(=O)(=O)c2cccs2)cc1S(=O)(=O)N1CCCCCC1 27.9%
O=C(Oc1ccccc1)Oc1ccc2c(c1)oc(=O)c1ccccc12 33.7%
Cc1cc(N2C(=O)C(=O)/C(=C(/O)c3ccc(Cl)cc3)C2c2cccc(Br)c2)no1 (stereo not drawn) 20.6%
CN(C)c1ccc(N/C=C/C(=O)C(F)(F)F)cc1 31.5%
OCC1(CCc2ccccc2)CCN(Cc2ccc3nsnc3c2)CC1 35.7%
COC(=O)c1[nH]c2ccc(Br)cc2c1NC(=O)Oc1ccccc1 20.2%

activation, inactive:
Clc1ccc(N/N=C/c2cccs2)nn1 4.4%
O=C(O)c1ccn(COc2ccc(Br)cc2)n1 7.4%
CN(CCc1cnn(C)c1)Cc1cn(C)nc1-c1ccccc1F -5.8%
Cc1cccc(OCc2nnc(SCC(=O)N3CCN(C(=O)c4ccco4)CC3)n2C)c1C 5.6%
COc1cc(CNC2CCCC2)c(Br)cc1OCc1ccccc1 1.4%
CC(=O)Nc1ccc(OCC(=O)NCc2ccc(C)cc2)cc1 -5.7%
O=C(NCCCN1CCN(c2ccc(F)cc2)CC1)Nc1ccc([N+](=O)[O-])cc1 11.9%
Cc1ccccc1-c1n[nH]c(=S)n1C 3.3%
CSCCC(=O)N1CCCC(CNC(=O)c2ccccc2Cl)C1 (stereo not drawn) 6%
CCOC(=O)Cc1csc(SCC(=O)NC(C)C23CC4CC(CC(C4)C2)C3)n1 (stereo not drawn) -9%
COc1ccccc1CC(NC(C)=O)C(=O)NC1CCN(C(=O)Nc2ccccc2Cl)CC1 (stereo not drawn) 5.1%
COC(=O)c1c(C)[nH]c(C)c1-c1ccc([N+](=O)[O-])cc1 -0.7%
CC(C)CC(CC(C)C)=NNC(=O)c1ccc(CSc2nncn2C)cc1 9.8%
COc1cccc(C2SCC(=O)N2c2cccc(C)c2)c1OC (stereo not drawn) 2.3%
Cc1cc(C(F)(F)F)n2ncc(-c3ccccc3)c2n1 -0.8%
COc1ccc(C(=O)OCC(=O)NCC2CCCO2)cc1[N+](=O)[O-] (stereo not drawn) 15%
CCN(CC)CCCNC(=O)c1cc(-c2cccc(Cl)c2)on1 3.6%
Cc1cccc(NC(=O)c2ccc3nsnc3c2)c1C 4.5%
O=C1CCC(=O)N1c1ccc(NCCc2ccccc2F)c([N+](=O)[O-])c1 9%
CC(Sc1nncn1C)C(=O)Nc1cc(C(F)(F)F)ccc1N1CCOCC1 (stereo not drawn) -2.1%
CS(=O)(=O)N(CC(=O)NC1CCCC1)Cc1ccc(F)cc1 6.9%
CNS(=O)(=O)c1ccc(N2CCCC2=O)c([N+](=O)[O-])c1 -1.5%
Cc1cc2cc(CN(Cc3cccs3)Cc3nnnn3CC3CCCO3)c(=O)[nH]c2cc1C (stereo not drawn) -4.1%
Nc1nc(SCC(=O)NCCN2CCOCC2)nc2sc3c(c12)CCC3 6%
C=CCN(CC=C)CCOc1ccccc1[N+](=O)[O-] 2.5%
O=C(Nc1ccccc1Cl)c1ccccc1S(=O)(=O)c1ccccc1[N+](=O)[O-] 2.9%
Cc1ccc(C(=O)Oc2coc(CSc3nnc(NC(=O)c4cccs4)s3)cc2=O)cc1C -0.6%
COc1ccc(-c2nnco2)cc1OC -4%
Cc1ccc(-c2csc(SCC(=O)Nc3cc(C)on3)n2)cc1 -4%
CCN1CC(CN(C)Cc2nc(-c3ccc(Cl)cc3)no2)CC1=O (stereo not drawn) -3.9%
CNC(=O)c1[nH]cnc1C(=O)N[C@@H](CC(C)C)C(=O)OC(C)(C)C 5.5%
COc1ccc(CCN=C2SCC(=O)N2Cc2ccccc2)cc1OC -0.6%
CCOC(=O)CNC(=O)N1c2ccccc2Sc2ccccc21 8.4%
Cc1ccc(C(=O)Cc2nnc(C)s2)cc1 -2.5%
Cn1c(SCC(=O)Nc2ccc(Br)cc2F)nnc1-c1ccco1 0.1%
COC(=O)C[n+]1cccc2ccccc21 4.1%
Cc1ccc(C(=O)NCC(=O)O)cc1S(=O)(=O)N1CCCCC1 2.2%
